Experiments:
Test in all cases: PBM binding z-score (relative to random genomic background probes); higher = stronger binding; sequences stand for … in GC…GCGATTGACAGCGTAGAATGAAGG
[1] = test system: RARb homodimer (NR concentration 270 nM)
Summary of the method: (§1)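 For binding z-scores, the reference was random background probes on custom Agilent 4×180K protein-binding microarrays. These arrays were incubated 1 h with ligand-free nuclear receptor dimers in PBS pH 7.4, 2% milk, 0.02% Triton X-100, 1 mM DTT, 0.2 mg/mL BSA and 0.4 mg/ml salmon testes DNA. Fluorescence was scanned after antibody detection of each partner (one per run) and regression-normalized.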

[2] = test system: RARg:RXRa (NR concentration 270 nM, RXRa partner concentration 90 nM)
Summary of the method: as §1

[3] = test system: RARg homodimer (NR concentration 270 nM)
Summary of the method: as §1

[4] = test system: RXRa DBDmut IVT, anti-RXR (DBD mutation: RXRa K156A/R161A, NR concentration 90 nM)
Summary of the method: as §1

[5] = test system: RXRa homodimer (NR concentration 180 nM)
Summary of the method: as §1

[6] = test system: THRa:RXRa (NR concentration 90 nM, RXRa partner concentration 90 nM)
Summary of the method: as §1

[7] = test system: THRa homodimer (NR concentration 90 nM)
Summary of the method: as §1

[8] = test system: VDR:RXRa (NR concentration 270 nM, RXRa partner concentration 90 nM)
Summary of the method: as §1

[9] = test system: VDR homodimer (NR concentration 270 nM)
Summary of the method: as §1

Row | Sequence | PBM binding z-score [1] | PBM binding z-score [2] | PBM binding z-score [3] | PBM binding z-score [4] | PBM binding z-score [5] | PBM binding z-score [6] | PBM binding z-score [7] | PBM binding z-score [8] | PBM binding z-score [9]
1 | AGAATGAGGTTATTAAGAGCAGGGAATTGCGGTC | 1.16 | 1.1 | 0.698 | 2.01 | 1.48 | 2.14 | 0.798 | 2 | 1.21
2 | GCTTACGGGTCAAAGGTTATATCATGAATAGAAT | 3.32 | 6.74 | 4.71 | 2.66 | 9.55 | 4.12 | 0.113 | 5.71 | 2.09
3 | TCTATTAGTTGAAGGGCAACAGACGAGTCCGTTT | 1.14 | 0.634 | 0.745 | 1.68 | 0.567 | 0.209 | 0.0682 | 1.01 | 1.55
4 | CGTCAAAGTTCAAGTAAGGTAACGTAAAGCACGC | 4.18 | 5.63 | 6.15 | 4.54 | 4.68 | 5.33 | 1.95 | 4.46 | 3.69
5 | ACTCAAAGTTCACTAGGTAACGTAAGATTCAGCT | 3.65 | 4.84 | 5.79 | 4.63 | 3.51 | 2.22 | 0.585 | 4.17 | 4.45
6 | CCTCCTGGGCCAAAGGTCATTGATTCCAATGCTC | 4.24 | 5.81 | 4.61 | 0.646 | 6.35 | 3.17 | 0.804 | 4.75 | 2.32
7 | ATACCAAGGTGATCATGAGGTCGTTGATACTAAC | 1.85 | 2.23 | 1.18 | 1.08 | 1.75 | 3.55 | 2.94 | 3.38 | 3.15
8 | CGTCAAAGTGCAACTAAGGTAACGTAAAGCACGC | 1.18 | 1.58 | 1.59 | 1.13 | 0.815 | 4.99 | 1.18 | 0.866 | 0.128
9 | TGCATGAGGTTATAAGATCAGGGAACGTTGCAAA | 0.168 | 1.64 | 1.08 | 1.32 | 1.84 | 1.93 | 0.273 | 1.01 | 0.679
10 | CAAACTAGGTCACCGGAAGGTCGAAGTCCGCATG | 4.74 | 6.69 | 6 | 1.66 | 4.65 | 4.04 | 2.22 | 4.47 | 1.97
11 | TCATATAGGTAAATACTAGGTGAAAGTCCGATCT | 0.493 | 0.573 | 0.709 | 1.89 | 1 | 1.49 | 0.718 | 1.19 | 0.521
12 | CCTATTAGTTGACCATAAGGGCTACCGAAGCTCG | 1.04 | 0.591 | 0.633 | 0.659 | 0.214 | 0.318 | 0.305 | 0.25 | 0.787
13 | ACAGACAGGTGAGTGAAGGTAACACAGCTGGACG | 0.48 | 0.416 | 0.789 | -0.436 | 0.647 | 1.87 | -0.183 | -0.0356 | -0.21
14 | TCATATTGGTAAAAGGTGAAAGTCGGTGTGGTAA | 2 | 1.24 | 0.709 | 1.66 | 1.99 | 1.62 | 0.665 | 1.64 | 0.829
15 | TCGAGTAGGTTAGGGGCATTGAGAATGGCGTCGA | 0.964 | 0.14 | 0.129 | 0.205 | 0.572 | 0.83 | 0.383 | 0.491 | 0.492
16 | AGGATGAGGTTACCAAAGATCAGGGAAACGCTTG | 1.18 | 1.94 | 1.65 | 0.402 | 2.51 | 2.67 | 1.29 | 1.45 | 0.534
17 | CCGACTGGGGCAAGGTTATCATAACGCACAGCCA | 1.27 | 1.03 | 1.08 | 0.0521 | 1.12 | 1 | 0.224 | 0.0882 | 0.128
18 | TGTTGTAGATCAACAGGAGGTTAAGAAAGATCGA | 0.36 | 1.06 | 0.365 | -0.89 | 0.741 | 0.863 | -0.492 | 0.37 | -0.0284
19 | CCTTCTGGGCCATCAGGTCATTGATATCAACGTT | 2.61 | 2.3 | 2.36 | 0.59 | 1.46 | 3.19 | 2.98 | 1.81 | 1.83
20 | CGTCAAAGTTCAACTATGGTAACGTAAAGCACGC | 4.39 | 5.88 | 6.65 | 4.74 | 4.82 | 3.57 | 0.175 | 4.35 | 4.04
21 | TATACAGGGTCAAAGGCCAGAGTACGAATGTCGA | 3.67 | 5.46 | 5.12 | 3.02 | 6.7 | 3.76 | 0.87 | 4.8 | 3.4
22 | TCGAGTAGGTTACCAAAGGGGCATTCAGCTTTCT | 1.34 | 2.2 | 0.617 | 0.44 | 0.779 | 0.46 | -0.71 | 0.89 | 0.0103
23 | ATATGTAGGTTACATCCGGGTCACTCAGGCTATG | 3.14 | 3.8 | 2.2 | 0.745 | 3.03 | 3.94 | 2.97 | 3.71 | 2.29
24 | GCTAATTGGTCAGTAAAAGGTCACACACCGGTCG | 5.34 | 5.37 | 4.52 | 0.816 | 5.27 | 3.88 | 2.1 | 4.07 | 2.14
25 | CCATACGGGTCACTGACAGGTTATAGCATTTGGA | 3.06 | 5.82 | 4.78 | 1.24 | 5.32 | 2.84 | -0.0458 | 3.74 | 1.3
26 | ATCAAAAGGTCGACGAGGTGAGTATACACCGTTT | 3.3 | 4.4 | 4.08 | 1.52 | 4.69 | 3.9 | 1.05 | 5.4 | 0.947

Row | Sequence | PBM binding z-score [1] | PBM binding z-score [2] | PBM binding z-score [3] | PBM binding z-score [4] | PBM binding z-score [5] | PBM binding z-score [6] | PBM binding z-score [7] | PBM binding z-score [8] | PBM binding z-score [9]
27 | AGAATGAGGTAATTAAGATCAGGGAATTGCGGTC | -0.177 | 0.105 | 0.0569 | -0.166 | 0.198 | 1.34 | 0.328 | 0.215 | -0.255
28 | ATAAGTAGGTTAAGGGTCATTCAGGTTGGTTCGC | 4.19 | 4.8 | 3.75 | 2.28 | 6.11 | 3.65 | 2.27 | 5.89 | 4.94
29 | CCTACTGGACCAAAGGTCATTGATTCCAATGCTC | 4.9 | 5.27 | 4.97 | 1.85 | 6.4 | 3.46 | 1.67 | 5 | 3.18
30 | CCTACTGGGCCAAGGACATTGATCAGTCAAAGCA | 0.324 | 0.0324 | 0.267 | -0.538 | -0.348 | 1.29 | 0.695 | -0.496 | 0.333
31 | ATCTCTAGGTAACAAGTGCAGTGAAAGAGAGGAC | 0.571 | 0.393 | 0.624 | -0.169 | 0.249 | 1.11 | 0.468 | 0.287 | 0.625
32 | ACAGACACGTGAGTGAAGGTAACTCAGCTGGACG | -0.372 | -0.114 | 0.0531 | -0.182 | 0.149 | -0.478 | -0.846 | -0.481 | -0.417
33 | TCAGACAGGTGAAGGTAACCCAGGTACGCAGTCG | 1.25 | 0.745 | 0.803 | 0.992 | 1.29 | 1.48 | 0.57 | 0.641 | 0.454
34 | CCGACTGGGTCAGAAAGGTTACCATACCATCCGG | 3.1 | 3.34 | 3.44 | -0.333 | 3.12 | 2.09 | 0.207 | 4.2 | 1.14
35 | CGAAATAGGTCAGAACAGGACAGTGAAGGATGAT | 2.82 | 3.36 | 4.15 | 0.269 | 2.42 | 4.13 | 0.228 | 1.71 | 0.382
36 | TCTAGTTGGTCACGGAGGTCGCACACGACGGGTA | 2.48 | 2.11 | 2.3 | 0.614 | 2.16 | 1.91 | 0.625 | 4.06 | 1.18
37 | ACTATCAGTTGAGACGAGGGCAACCGATAGGTTG | 1.12 | 0.732 | 0.78 | 0.39 | 0.625 | 2.59 | 0.179 | 0.625 | 0.822
38 | ATATGTAGGTTAAGGGTCGTTCAGGTTGGTTCGC | 2.6 | 2.82 | 1.63 | 1.64 | 3.9 | 2.48 | 1.75 | 3.88 | 2.58
39 | TCTAGCACGCCAGAGGGTCACTCAAGAGGTACGG | 2.3 | 2.29 | 1.68 | 0.0776 | 2.41 | 1.48 | -0.414 | 1.37 | 0.501
40 | CGAACGAGGGCATGAGTTGATAGCCAATGCCGAT | 0.853 | 1.34 | 1.88 | 2.3 | 1 | 1.24 | -0.039 | 1.09 | 1.56
41 | GTACCAAGGTGAATAGGTCGTTGAAGAGTAGGCG | 2.13 | 2.81 | 1.45 | -0.183 | 1.9 | 1.91 | 0.593 | 1.01 | 0.198
42 | ACAGACAGGTGAGTGACGGTAACTCAGCTGGACG | -0.222 | 0.269 | 0.362 | -0.203 | 0.416 | -0.128 | -0.727 | -0.336 | -0.577
43 | ATATGTCGGTTAGCTGGGGTCATTCAGACTAGGC | 3.58 | 3.65 | 2.68 | 1.59 | 5.28 | 4.56 | 3.31 | 5.12 | 4.56
44 | CTACCAAGGTGAACAAGGACGTTGATTACTATTC | 0.951 | 0.848 | 1.13 | 0.601 | 0.715 | 2.43 | 1.36 | 3.82 | 0.537
45 | ATACCAAGGTGATCGTGAGGTCGTTGATACTAAC | 1.73 | 2.06 | 1.03 | 0.728 | 1.38 | 3.4 | 2.63 | 3.23 | 2.83
46 | TGACTGAGGTTATAAGATCAGGGAACGTTGCAAA | 0.146 | 1.59 | 0.985 | 0.64 | 1.87 | 1.58 | -0.016 | 0.798 | 0.435
47 | CAAACTAGGTCCCAGAGGTCAAAGTCCGTGCGTA | 4.35 | 5.07 | 4.38 | 2.04 | 5.62 | 3.67 | 1.58 | 5.88 | 3.87
48 | TCATATAGGTAAATGCTTGGTGAAAGTCCGATCT | 0.222 | 0.052 | 0.0294 | 1.52 | 0.692 | 0.0324 | 0.34 | 0.808 | 0.414
49 | ATATGTAGGTTAAGGGTCATTAAGGTTGGTTCGC | 4.07 | 4.66 | 3.54 | 1.78 | 5.92 | 3.48 | 1.58 | 6.19 | 3.96
50 | AGAATGAGGTTATACGTAGATCGGGGAAGAAAGT | 0.901 | 1.6 | 0.926 | 2.14 | 2.27 | 2.12 | 0.732 | 1.43 | 0.909
51 | ATACCAAGGTGATCGTGAGGTGGTTGATACTAAC | 0.533 | 0.588 | 0.258 | -0.212 | 0.48 | 1.61 | 0.979 | -0.0231 | 0.166
52 | TCTTGTAGATCACTAGAGGTTAAGAAAGTGCGCT | 1.33 | 0.919 | 0.66 | 0.477 | 1.6 | 2.43 | -0.317 | 2.06 | 0.162
